Results: PubChem BioAssay (EPA / NIEHS)
Activity calls are given as the source filed them. Rule for the calls: active = hit-call score of the fitted dose curve at least 0.9, where 1 is the maximum; inactive = score below 0.9.

Experiment: ATG_MRE_CIS: Attagene CIS-FACTORIAL HepG2 Assay for human Metal Responsive Element (MRE) (AID 2282954)
Conditions: HepG2 MRE cis-reporter transcription, Attagene multiplex; actives raise or lower the signal
Experimental: ATG_CIS is a cell-based, multiplexed-readout assay that uses HepG2, a human liver cell line, with measurements taken at 24 hours after chemical dosing in a 24-well plate.ATG_MRE_CIS is one of 52 assay component(s) measured or calculated from the ATG_CIS assay. It is designed to make measurements of mRNA induction, a form of inducible reporter, as detected with fluorescence intensity signals by Reverse transcription polymerase chain reaction (RT-PCR) and Capillary electrophoresis technology.Data from the assay component ATG_MRE_CIS was analyzed into 1 assay endpoint. This assay endpoint, ATG_MRE_CIS, was analyzed with bidirectional fitting relative to DMSO as the negative control and baseline of activity. Using a type of inducible reporter, measures of mRNA for gain or loss-of-signal activity can be used to understand the reporter gene at the transcription factor-level as they relate to the gene MTF1. Furthermore, this assay endpoint can be referred to as a primary readout, because this assay has produced multiple assay endpoints where this one serves a reporter gene function. To generalize the intended target to other relatable targets, this assay endpoint is annotated to the dna binding intended target family, where the subfamily is zinc finger.
Human liver HepG2 cells are transiently transfected with multiple reporter transcription units (MRTUs) in 6-well plates using FuGene 6 reagent (Roche; 3 ml FuGene/1 mg DNA). The MRTU constructs are regulated by a cis-regulating element (promoter). […] A major difference between the CIS and TRANS system is that in CIS activities of endogenous TFs are measured, whereas the TRANS assay evaluates changes in activities of exogenous, chimeric NR-Gal4 proteins. […] At the end of 24 hour incubation, total RNA was isolated using TriZol reagent (Invitrogen). The isolated RNA is then reverse-transcribed using oligo(dT) primer and Mo-MLV reverse transcriptase (Invitrogen) with DNAse I (Ambion) treatment for 30 min. The one-tenth of the produced cDNA was amplified by PCR using Taq DNA polymerase (Invitrogen) and two reporter sequence-specific primers. The PCR products were fluorescently labeled by primer extension with 6-arboxyfluorescein (6-FAM) 5'-labeled reporter sequence-specific primer (2 min at 95 C, 20 s at 68 C and 10 min at 72 C) and these products were digested with 5U of HpaI (New England Biolabs) for 2h at 37 C. The fragments were purified using Qiaquick PCR columns (Qiagen), analyzed on an ABI 3130xL genetic analyzer (Applied Biosystems) with peak positions identified by using a set of X-rhodamine (ROX)-labeled MapMarker1000 molecular weight standards (BioVentures). The raw capillary electrophoresis data was processed using Attagraph software (Attagene).

SMILES	outcome	AC50
COC(C)(C)CCO	inactive	–
O=C1CCCC=CCCCCCCCCCC1	inactive	–
CCC1(C)NC(=O)NC1=O (stereo not given)	inactive	–
CN1CCOCC1	inactive	–
O=C(CC(=O)c1ccccc1)c1ccccc1	–	136 µM (active)
C=C(C#N)C(=O)OCC	inactive	–
CC(C=O)Cc1ccc(C(C)(C)C)cc1 (stereo not given)	inactive	–
NCC1CCCC(CN)C1 (stereo not given)	inactive	–
CC(C)=CCCC(C)CC(=O)O (stereo not given)	inactive	–
Cc1ncc([N+](=O)[O-])n1CCO	inactive	–
CN(c1nccc(=O)[nH]1)C1CCN(c2nc3ccccc3n2Cc2ccc(F)cc2)CC1	–	26.7 µM (active)
CC=CC=CCOC(=O)C(C)C	inactive	–
[O-]n1ccccc1=S.[O-]n1ccccc1=S.[Zn+2]	–	0.923 µM (active)
CCCC(=O)OC(C)(C)Cc1ccccc1	inactive	–
[Cl][Au]([Cl])[Cl]	inactive	–
C=CC(C)(O)CCC=C(C)C (stereo not given)	inactive	–
CC(C)(CO)[C@@H](O)C(=O)NCCC(=O)O	inactive	–
CCC(C)c1cc([N+](=O)[O-])cc([N+](=O)[O-])c1OC(=O)OC(C)C (stereo not given)	–	34.8 µM (active)
CCCCCCC(O)CCCCCCCCCCC(=O)O (stereo not given)	inactive	–
c1ccc(CN(Cc2ccccc2)Cc2ccccc2)cc1	inactive	–

SMILES	outcome	AC50
COc1ccc(N=Nc2cc(C)c(N=Nc3ccc(S(=O)(=O)O)cc3)cc2OC)cc1	inactive	–
ClC(c1ccccc1)(c1ccccc1)c1ccccc1	inactive	–
CCCCCCCCC=CCCCCCCCC1=NCCN1CCO	inactive	–
c1ccc2[nH]cnc2c1	inactive	–
CCCCCCCCCCCCCCN(CCO)CCO	inactive	–
CCCCCCOC(=O)CCC	inactive	–
CC(=O)O[C@H]1C[C@@H]2CC[C@@]1(C)C2(C)C	inactive	–
COc1cc(CCC(C)=O)ccc1O	inactive	–
C=Cc1ccc(C)cc1	inactive	–
O=C(Nc1ccc2c(c1)Cc1ccccc1-2)C(F)(F)F	inactive	–
COc1cc(Cl)c(OC)cc1N	inactive	–
C=C(CC(=O)O)C(=O)O	inactive	–
CC(C)(C)c1ccc(C(=O)O)cc1	inactive	–
CC(C)CCCCCCc1ccc(OCCOCCO)cc1	inactive	–
CC(C)CCCCCCCCCCCCCCC(=O)O	inactive	–
OCC#CCO	inactive	–
C=C(C)[C@H]1CC=C(C)C(=O)C1	inactive	–
CC(C)OCCO	inactive	–
CCCCCCCC/C=C\CCCCCCCC(=O)OCC	inactive	–
CC(=O)C1(C)CC2=C(CCCC2(C)C)CC1C (stereo not given)	–	160 µM (active)
